Screens deposited in PubChem by National Center for Advancing Translational Sciences (NCATS).
Pf growth 96h: P. falciparum growth inhibition at 96 hours; P. falciparum luciferase reporter growth, 96 h; Potency, µM (top dose mostly 28.7 µM), without a hit: at the top dose activity change, negative = inhibition, usual class: inhibitors; hit rate 6.9% among 320,000; AID 504834; also: potency is read from the fitted curve at half-maximal effect; % is scaled to controls: 0 for no effect and ±100 for the full control effect
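P. falciparum expressing integrated firefly luciferase, in erythrocytes at 2% hematocrit, 0.05% parasitemia, incubated with compounds 96 h at 37 C, 5% CO2. Growth inhibition read as loss of luminescence; two-generation exposure targets delayed-death apicoplast inhibitors.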
HCV inhibitor: blocks hepatitis C virus | Potency, µM (titrated, usually from 41.8 µM), for inactives: at the highest dose activity change, negative = inhibition, actives largely listed as inhibitors | AID 651820 | Huh7.5.1 HCVcc-Cre infection, luciferase reporter, 44 h | hit rate 3.4% among 340,000; also: potency is read from the fitted curve at half-maximal effect; % is scaled to controls: 0 for no effect and ±100 for the full control effect
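A cell-based infection assay in which seeded cells (1,000 per well) receive test compound after 4 h, are inoculated with HCVcc-Cre at approximately 0.5 moi, and are incubated 44 h before luminescence detection.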
HCMV inh: blocks human cytomegalovirus replication; HFF cells, HCMV-luciferase reporter, 72 h; hits give low values; activity change, negative = inhibition, % at 57.5 µM; hit rate 4.5% among 410,000; AID 1259415; in the data active = activity change below about -60%; inconclusive = no clear call, values can overlap the other calls; inactive = above about -39%; also: % is scaled to controls: 0 for no effect and ±100 for the full control effect
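Two compound doses tested in HFFs infected with HCMV-luciferase, MOI 1 PFU/cell, 72 h at 37C. Lysate luminescence read with OneGlo; data normalized against buffer-only and 10uM Salinomycin inhibitor controls.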
Sm TGR inh: inhibitors of Schistosoma mansoni thioredoxin glutathione reductase; Q962Y6; purified TGR, DTNB reduction, TNB absorbance 405 nm; Potency, µM (titrated, usually from 114 µM), inactives show at the top dose activity change, negative = inhibition, usual class: inhibitors; hit rate 3% among 360,000; AID 485364; also: potency is read from the fitted curve at half-maximal effect; % is scaled to controls: 0 for no effect and ±100 for the full control effect; nearly all actives have a fitted effect of over 60% in size
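First, TGR (20 nM dispensed) and NADPH were mixed with compound. Second, a 15 min room-temperature incubation followed. Third, further NADPH and then DTNB were added to start the reaction. Finally, TNB absorbance was monitored kinetically.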
Pf growth 48h: inhibits P. falciparum growth in the first generation, 48 h | P. falciparum luciferase growth in erythrocytes, 48 h | Potency, µM (doses to about 28.7 µM), without a hit: at the top dose activity change, negative = inhibition, hits mostly inhibitors | hit rate 5.9% among 310,000; also: potency is read from the fitted curve at half-maximal effect; % is scaled to controls: 0 for no effect and ±100 for the full control effect
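First compound was added to culture medium, then infected red cells at 0.1% parasitemia and 2% hematocrit (final). After incubation at 37 C under 5% CO2, luciferase detection reagent was dispensed and light output recorded.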
SARS PLP yeast: inhibitors of SARS-CoV papain-like protease in yeast; S. cerevisiae expressing SARS-CoV PLpro, growth rescue; Potency, µM (highest dose often 32.9 µM), for inactives: top-dose activity, positive = growth rescue, most hits filed as activators; hit rate 0.19% among 330,000; AID 485353; calls by dose curve; also: potency is read from the fitted curve at half-maximal effect; 0% is about no effect; nearly all actives have a fitted effect of over 55% in size
Active calls of the source: *; ? = inconclusive; / = not tested or not shown; [ ] = another dose, or the depositor's remark. Compounds with a hit are over-represented: about 15% of the library has one in this group of screens. Unless noted, calls follow the shape of the dose curve; as a rule, active = well fitted curve in the direction sought with a large enough effect; inconclusive = small, poorly fitted or top-dose-only effect, or another doubt; inactive = no such curve, though single readings can be large; an effect the other way counts as inactive or inconclusive.

SMILES	Pf growth 96h	HCV inhibitor	HCMV inh	Sm TGR inh	Pf growth 48h	SARS PLP yeast
COC(=O)[C@@H](Cc1ccccc1)NC(=O)Cn1cnc2c(SC)nc(N)nc21	/	-6%	1	/	/	3%
O=C(Nc1cccc(NC(=O)c2cccc([N+](=O)[O-])c2)n1)c1cccc([N+](=O)[O-])c1	?	?	-6	1%	31%	2%
CCOc1cc2c(cc1O)C(=NOC)CC1C2CCC2(C)C(O)CCC12 (centres undefined)	/	-30%	-73*	/	/	/
Cc1ccc(C)c(S(=O)(=O)N2CCN(Cc3ccc(O)c4ncccc34)CC2)c1	4.1µM*	?	-100*	?	-12%	?
CCOc1ccc(-c2nnc(SCC(=O)NCc3ccccc3)nc2-c2ccc(OCC)c(OC)c2)cc1OC	/	/	-15	3%	/	/
COc1cccc(CNC(=O)C2CCN(Cc3cc4ccccc4n3Cc3ccc(C)cc3)CC2)c1	/	/	10	7%	/	/
COc1ccc(N2CCN(C(=O)COC(=O)/C=C/c3ccc(C(F)(F)F)cc3)CC2)cc1	17%	13%	-24	-9%	31%	4%
Cc1cc2oc(C(=O)Nc3ccc(S(=O)(=O)Nc4nccs4)cc3)cc(=O)c2cc1Cl	13µM*	6%	-79*	1%	17%	?
CCOC(=O)C1(C)CCN1C(=O)c1ccc(F)c(Cl)c1 (centres undefined)	/	/	10	/	/	/
COc1ccc2c3c([nH]c2c1)[C@@H](CO)N(Cc1ccccc1)CC31CN(C(=O)Cc2ccccc2)C1	/	/	0	/	/	/
CN(C)S(=O)(=O)c1cccc(NC(=O)c2cc(-c3cccs3)nn2-c2cccc(Cl)c2)c1	15µM*	?	-106*	-9%	?	2%
COc1ccc(NC(=O)CC2C(=O)N(c3cccc(OC)c3)C(=O)N2Cc2ccco2)cc1 (centres undefined)	9.3µM*	-15%	-2	45µM*	-4%	-1%
COc1ccccc1NC(=O)CSc1nnc(-c2nonc2NC(C)=O)n1-c1ccccc1	/	/	-17	-2%	/	/
O=C(c1cc2cc(Br)ccc2[nH]1)N1CCc2ccccc21	1.5µM*	11%	39	1%	?	1%
O=C(NCCN1CCCC1=O)C1CCC(=O)N(CCc2cccc(F)c2)C1 (centres undefined)	13µM*	25%	-34	-1%	24%	0%
CN(C)c1ccc(N2C(=O)CSC2=S)cc1	5.2µM*	8%	?	-14%	8%	0%
COc1ccc(/C(O)=C2/C(=O)C(=O)N(CCN3CCOCC3)C2c2ccccn2)cc1 (centres undefined)	?	6%	6	22µM*	40%	8%
N#Cc1ccc(CN2C(=O)NC3(CCCCCC3)C2=O)cc1	20%	-14%	16	4%	14%	-3%
COc1ccc(S(=O)(=O)Nc2ccc(Nc3ccccc3)cc2)cc1	/	?	-70*	/	/	/
Clc1ccc2c(NCc3cccs3)ncnc2c1	23%	?	?	?	/	0%
COc1ccc(S(=O)(=O)NC(=O)C2(C)CCN2C(=O)C(C)(C)c2ccccc2)cc1 (centres undefined)	/	/	-7	/	/	/
CN(C)CCN=Cc1c(O)n(Cc2ccco2)c(=O)[nH]c1=O	0%	3%	22	-14%	17%	-4%
CCCCOc1ccc(C(=O)NCCc2ccccc2)cc1	2.6µM*	-23%	74	-1%	27%	?
CC(C)C[C@@H](CO)NS(=O)(=O)c1c(F)cccc1F	/	3.5µM*	5	/	/	/
CCCCC(=O)NN(C)c1nc(-c2ccccc2)nnc1C(F)(F)F	5%	-25%	?	2%	/	12%
SMILES	Pf growth 96h	HCV inhibitor	HCMV inh	Sm TGR inh	Pf growth 48h	SARS PLP yeast
CCOc1ccc(NC(=O)CN(C)C(=O)c2c(-c3c(F)cccc3Cl)noc2C)cc1OCC	1µM*	?	-17	-4%	?	2%
Cc1ccc(C)c(N(CC(=O)NC(C)C)C(=O)CCC(=O)Nc2ccccn2)c1	-29%	-1%	18	13%	-12%	-5%
O=C(NCCCN1CCOCC1)C(=O)N/N=C/c1c(Cl)cccc1Cl	4%	8%	-39	/	-10%	0%
CCN(C(=O)c1cc2c(=O)[nH]c3ccc(C)cc3c2s1)c1ccc(F)cc1	?	?	?	13%	?	0%
Cc1ccccc1C(=O)NC1(C(F)(F)F)N=C(c2ccccc2)N(C2CCCCC2)C1=O (centres undefined)	/	/	-102*	1%	/	/
CN(C)CCNc1nc2sc3c(c2c(=O)n1-c1ccc(F)cc1)CCCCC3	?	?	45	5%	10µM*	0%
CCC1CN(C(=O)N2CCC(C(=O)NCc3ccc(C)o3)CC2)c2cc(C)ccc2O1 (centres undefined)	14%	?	5	?	?	0%
Cc1ccc(CSC2=Nc3ccccc3C3=NC(CCC(=O)N4CCN(c5ccccc5)CC4)C(=O)N23)cc1 (centres undefined)	/	/	16	4%	/	/
COc1ccc(-c2cccc(NC(=O)c3cccs3)c2)nn1	7.4µM*	3.5µM*	-14	0%	9.3µM*	3%
C/C=C\C=C/C(=O)Nc1cccc(C2=NOC3(C2)C[C@@H](C(N)=O)N(C(=O)[C@H]2CCC(=O)N2)C3)c1 (some centres undefined)	81%	9%	/	3.5µM*	46%	0%
COc1ccc(CCC(=O)Nc2ccc(S(=O)(=O)N3CCCC3)cc2)cc1OC	?	?	40	-2%	?	6%
CC(=O)c1ccc(OCCCC(=O)Nc2ccc(S(=O)(=O)N3CCOCC3)cc2)cc1	?	?	-2	-2%	-38%	11µM*
CSc1ccc(CCNC(=O)CN2C(=O)c3cccnc3Oc3ccc(Cl)cc32)cc1	/	/	?	17%	/	/
CC(C)(C)c1nnc(NC(=O)C2CC(=O)N(CCc3ccc(F)cc3)C2)s1 (centres undefined)	0%	-16%	24	1%	-6%	-1%
